Shown are actives, neighbours in structure and some others; about 7.4% of the full set was active somewhere.
HEK293 viab – GF-AFC viability counterscreen for inhibitors of alpha-synuclein gene (SNCA) expression. HEK-293-SNCA-luc viability, GF-AFC fluorescence, 24 h. Potency, µM (titrated, usually from 57.1 µM), for the others: at the top dose activity change, negative = cytotoxicity, usual class: cytotoxic. 0.12% of 150,000 active. AID 1671193, 2021;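 further: 0% = DMSO-treated cells and -100% = medium-only wells without cells; nearly all actives have a fitted effect of over 30% in size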
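HEK-293-SNCA-luc cells (1500/well) plated 24 h, then exposed 24 h to a dilution series; GF-AFC added 30 min at 37C, fluorescence 405/540 nm; normalised to medium-only and DMSO wells, Hill fit.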
SNCA expr inh – Primary qHTS assay for inhibitors of alpha-synuclein gene (SNCA) expression | HEK-293 SNCA-luciferase knock-in, luminescence, 24 h | Potency, µM (series often up to 57.2 µM), without a hit: top-dose activity change, negative = inhibition, actives largely listed as inhibitors | 0.17% of 140,000 active | AID 1671194, 2021;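 further: plate controls were DMSO cells for no effect and cell-free wells for full effect; nearly all actives have a fitted effect of over 45% in size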
hNpr1 antagonist – Natriuretic polypeptide receptor (hNpr1) antagonism - Primary qHTS; Atrial natriuretic peptide receptor 1 (Homo sapiens), P16066; HEK293 hNpr1 GloSensor cGMP, ANP-stimulated luminescence; Potency, µM (doses to about 46.3 µM), without a hit: at the highest dose activity change, negative = inhibition, usual class: inhibitors; 1.6% of 76,000 active; calls by dose curve; further: on the % scale 0 is the no-effect control and ±100 the full control effect; nearly all actives have a fitted effect of over 60% in size
Target sequence (P16066 whole entry, looked up): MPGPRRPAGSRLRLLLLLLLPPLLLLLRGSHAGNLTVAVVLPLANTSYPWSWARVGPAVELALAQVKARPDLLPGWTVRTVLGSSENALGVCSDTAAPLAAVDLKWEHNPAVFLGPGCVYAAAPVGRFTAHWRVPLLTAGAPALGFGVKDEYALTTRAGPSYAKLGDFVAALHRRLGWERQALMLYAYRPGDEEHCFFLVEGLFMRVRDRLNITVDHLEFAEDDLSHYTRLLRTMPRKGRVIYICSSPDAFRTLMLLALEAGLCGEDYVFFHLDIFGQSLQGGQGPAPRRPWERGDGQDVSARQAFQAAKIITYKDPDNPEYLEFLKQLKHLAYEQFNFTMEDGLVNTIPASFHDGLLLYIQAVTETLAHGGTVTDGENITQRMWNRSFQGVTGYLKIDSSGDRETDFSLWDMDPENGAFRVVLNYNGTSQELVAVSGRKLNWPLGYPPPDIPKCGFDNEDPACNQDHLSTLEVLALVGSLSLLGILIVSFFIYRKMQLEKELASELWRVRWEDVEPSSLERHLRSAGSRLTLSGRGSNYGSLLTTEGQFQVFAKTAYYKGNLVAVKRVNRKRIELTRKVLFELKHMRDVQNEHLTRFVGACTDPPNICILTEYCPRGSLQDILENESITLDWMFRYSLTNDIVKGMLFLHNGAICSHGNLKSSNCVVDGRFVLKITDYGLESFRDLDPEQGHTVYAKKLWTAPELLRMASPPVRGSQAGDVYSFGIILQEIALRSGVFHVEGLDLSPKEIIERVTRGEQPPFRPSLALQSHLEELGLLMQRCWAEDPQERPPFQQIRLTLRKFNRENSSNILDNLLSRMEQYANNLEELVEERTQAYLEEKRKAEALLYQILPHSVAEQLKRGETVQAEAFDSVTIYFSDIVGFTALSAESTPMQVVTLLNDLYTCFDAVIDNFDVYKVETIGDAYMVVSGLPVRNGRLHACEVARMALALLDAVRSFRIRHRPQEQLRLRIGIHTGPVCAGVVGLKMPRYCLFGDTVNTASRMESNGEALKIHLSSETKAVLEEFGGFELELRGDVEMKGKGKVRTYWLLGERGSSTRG
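HEK293 cells stably expressing human Npr1 and cGMP GloSensor pGS-40F, loaded 2 h with 2% GloSensor reagent, given compound 30 min at room temperature. Luminescence read before and 20 min after 0.1 nM hNppA.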
HEK cytotox – Cytotoxic Profiling in HEK 293 Cell Line of Diverse Libraries Using Quantitative High-Throughput Screening; HEK 293 viability, ATP luminescence (CellTiter-Glo), 48-72 h; AID 1345083, 2018; 6.6% of 94,000 active; Potency, µM (highest dose often 115 µM), without a hit: at the highest dose activity change, negative = cytotoxicity, most hits filed as inhibitors; further: on the % scale 0 is the no-effect control and ±100 the full control effect; nearly all actives have a fitted effect of over 60% in size
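Cytotoxicity was scored by loss of ATP-coupled luminescence (CellTiter-Glo) in HEK 293 cells. Compound treatment ran 48 or 72 hr at 37 degree Celsius, 5% CO2, 95% humidity.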
FLuc inh-1 – Firefly luciferase inhibition profiling of diverse chemical library using quantitative high-throughput screening | Luciferin 4-monooxygenase (Photinus pyralis), P08659 | purified P. pyralis luciferase, luminescence, biochemical | Potency, µM (series often up to 115 µM), actives largely listed as inhibitors | 2.5% of 76,000 active | AID 1347043, 2019; further: on the % scale 0 is the no-effect control and ±100 the full control effect; nearly all actives have a fitted effect of over 65% in size
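Luminescence read by CCD imaging after purified firefly luciferase (10nM final) was added to substrate buffer holding 10uM D-luciferin and 10uM ATP, pH 7.5, pre-dosed with compound.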
NIH3T3 tox – Cytotoxic Profiling in NIH 3T3 Cell Line of Diverse Libraries Using Quantitative High-Throughput Screening | 4.3% of 94,000 active | NIH 3T3 viability, CellTiter-Glo ATP luminescence, 48-72 h | Potency, µM (highest dose often 96.7 µM), inactives show at the highest dose activity change, negative = cytotoxicity, hits mostly inhibitors; further: on the % scale 0 is the no-effect control and ±100 the full control effect; nearly all actives have a fitted effect of over 55% in size
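NIH 3T3 cells at 400 cells/well received 23 nL of compound by pintool and were incubated 48 or 72 h at 37 °C. Viability was read as ATP-coupled CellTiter-Glo luminescence.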
FLuc SDR no ATP – Firefly luciferase (FLuc-C-HiBiT) SDR gain of signal screen - without ATP | shares compounds with FLuc inh-1 | Purified FLuc-C-HiBiT, Nano-Glo HiBiT luminescence, no ATP | Potency, µM (titrated, usually from 32.7 µM), for inactives: top-dose activation (signal gain), actives largely listed as activators | 7.8% of 1,300 active | AID 1963318, 2024; further: nearly all actives have a fitted effect of over 55% in size
FLuc SDR ATP – Firefly luciferase (FLuc-C-HiBiT) SDR gain of signal screen - plus ATP. shares compounds with FLuc inh-1. purified FLuc-C-HiBiT + ATP, HiBiT complementation luminescence. Potency, µM (highest dose often 32.7 µM), for inactives: at the highest dose activation (gain of signal), hits mostly activators. 8.7% of 1,300 active. AID 1963319, 2024;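 further: signal reports ligand binding via conformational change of the enzyme rather than luciferase catalysis; % of control where 0% means no effect; nearly all actives have a fitted effect of over 55% in size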
FLuc inh-2 – Firefly luciferase (FLuc-C-HiBiT) enzymatic inhibition screen - Functional assay. AID 1963320, 2024. Potency, µM (top dose mostly 32.7 µM), inactives show at the top dose activity change, negative = inhibition, actives largely listed as inhibitors. purified FLuc-C-HiBiT enzyme, luciferin luminescence. 42% of 1,300 active. shares compounds with FLuc inh-1; further: on the % scale 0 is the no-effect control and ±100 the full control effect; nearly all actives have a fitted effect of over 70% in size
An asterisk follows results filed as active; i = inactive; ? = inconclusive; / = no result given; ! = a repeat was not active; [ ] = dose if it differs, or a comment. Unless noted, the call rests on the fitted dose curve; in most records, active means well fitted curve in the direction sought with a large enough effect; inconclusive means small, poorly fitted or top-dose-only effect, or another doubt; inactive means no such curve, though single readings can be large; an effect the other way counts as inactive or inconclusive. Potency means the concentration at half of the fitted maximal effect.

SMILES	HEK293 viab	SNCA expr inh	hNpr1 antagonist	HEK cytotox	FLuc inh-1	NIH3T3 tox	FLuc SDR no ATP	FLuc SDR ATP	FLuc inh-2
CCN1CCN(C(=O)c2cn3cc(-c4cccc(C(F)(F)F)c4)sc3n2)CC1	6%	16%	/	0%	/	-24%	/	/	/
O=C1c2cnc(-c3ccc(F)cc3)nc2OCCN1CC1CC1	/	/	/	/	/	/	?	?	14µM*
CCc1ccc(-n2nc(CO)c(C(=O)NC)n2)cc1	-1%	-3%	/	/	/	/	?	19%	?
CN1Cc2ccc(NCc3ccccc3)nc2C(C)(C(=O)NCc2ccccc2)C1 (stereo not given)	-20%[87.6 µM]	-10%[87.6 µM]	-18%[70.6 µM]	?	i	?	/	/	/
Cc1ccccc1C(=O)N1CCCC2(CNc3ncccc3[S+](=O)([O-])N2)C1 (stereo not given)	/	/	/	-18%	/	-13%	/	/	/
COc1ccc(C(=O)N2CCCC2c2nn(C)c(=O)n2Cc2ccccc2)cc1F (stereo not given)	-8%	-10%	/	i	/	3%	/	/	/
CNC(=O)c1cc(C2CC2)nc2onc(C3CCN(C(=O)Cc4ccc(OC)cc4)C3)c12 (stereo not given)	/	/	/	1%	/	-22%	/	/	/
Cc1ccc(C(=O)Nc2ccc3oc(-c4cccnc4)nc3c2)c(Cl)c1	-1%	20%	/	/	/	/	17%	15%	?
Cc1nn(-c2ccccc2)c2c1C(C1CC1)N(C1CCN(C(=O)NC(C)C)C1)C2=O (stereo not given)	/	/	/	-3%	/	-20%	/	/	/
Cc1ccc(NCc2nc3ccccc3n2CCOc2ccccc2)cc1	-12%	147%	/	/	/	/	22%	15%	?
Cc1ncsc1C(=O)N1CCNc2cnc(Nc3cccc(C(F)(F)F)c3)nc2C1	-2%	-10%	?	?	i	?	/	/	/
CC1(C)CN(Cc2cn(Cc3ccccc3)nc2-c2cc3ccccc3o2)CCO1	-14%	-19%	-3%	?	i	?	/	/	/
Cc1ccc(OCCCCn2nnc3sc4c(c3c2=O)CCCC4)cc1	16%	0%	/	/	/	/	/	/	/
Cc1ccc(-c2cc3c(=O)n(CCNC(=O)c4nn(C)c5ccccc45)ccn3n2)c(C)c1	-14%	8%	-24%	?	1.4µM*	?	?	?	1.6µM*
CC1(C)[C@H](Cc2cc(CCO)on2)C[C@@H]1NCc1cccnc1	3%[87.6 µM]	-15%[87.6 µM]	-1%[70.6 µM]	-11%[172 µM]	i	-28%[174 µM]	/	/	/
Cc1cccc(C(=O)N2CCC3(CC2)CC2C(=O)NCCN2C3)c1 (stereo not given)	15%	2%	/	1%	/	-14%	/	/	/
CCC(C)(C)NC(=O)c1cccc2c1CCN2C(=O)Nc1cccc(C)c1	?	16%	-22%	?	7.9µM*	-27%	?	11µM*	7.9µM*
CCc1ccc(NC(=O)c2cc(S(=O)(=O)N3CCCCC3)c[nH]2)cc1	7%	-19%	/	/	/	/	/	/	/
Cc1ccc(Cn2cc(-c3ccncc3)cc2C(=O)O)cc1	9%	18%	1%	-27%	i	?	14%	11%	-8%
O=C(c1cccs1)N1CCCn2cc(-c3ccccc3F)nc21	-21%	72%	-4%	?	22µM*	-6%	/	/	/
COc1ccc(Nc2ccnc(N3CCCC(C(=O)NCCc4ccccc4)C3)n2)cc1 (stereo not given)	-8%[12.5 µM]	27%	/	?	/	?	/	/	/
Cc1cccc(-c2nc(C)c(CCNC(=O)c3cccs3)s2)c1	-9%	137%	/	/	/	/	/	/	/
CC(C)Cn1c(=O)c(C(=O)NCC(F)(F)F)nc2cccnc21	1%	18%	/	5%	/	-3%	/	/	/
COC[C@@H]1CN(C(=O)c2cccnc2)C[C@H]1c1ccccn1	2%	-4%	/	i	/	-4%	/	/	/
O=C(c1cc2ccc3cccnc3c2[nH]1)N1CCCCC1	-2%	?	/	/	/	/	11µM*	?	1.6µM*
SMILES	HEK293 viab	SNCA expr inh	hNpr1 antagonist	HEK cytotox	FLuc inh-1	NIH3T3 tox	FLuc SDR no ATP	FLuc SDR ATP	FLuc inh-2
CC(=O)Nc1cc(-c2nc3ccccc3s2)ccc1C	7%	90%	/	/	/	/	29%	20%	?
Cn1ncc2c(C(=O)NCc3ccc4c(c3)OCO4)cc(-c3ccccc3)nc21	5%	-4%	/	?	/	?	/	/	/
CCOCCNC(=O)c1nc2cccnc2n(C2CC2)c1=O	5%[87.6 µM]	10%[87.6 µM]	/	i	/	-8%[138 µM]	/	/	/
Fc1ccc(NCc2ccccc2-c2nnc(-c3ccccc3Cl)o2)cc1Cl	4%	69%	/	/	/	/	17%	9%	?
Cc1ccc(C2Cn3cnc(C(=O)N4CCC(C(=O)NCc5cccs5)CC4)c3CO2)cc1 (stereo not given)	2%	4%	0%	1%	?	2%	/	/	/
Cc1nc(-c2ccccc2)n(Cc2ccc(F)cc2F)c(=O)c1CCO	5%	-5%	-11%	?	i	?	/	/	/
COc1cc(OC)c(NC(=O)Cn2c(SCc3ccccc3F)nc3cccnc32)cc1Cl	6%	-2%	/	/	/	/	18%	12%	-8%
CC(C)(O)CN1CCC(=O)N(Cc2ccccc2)CCc2ccccc21	-8%[23.9 µM]	13%[25.6 µM]	/	?	/	-8%[46.1 µM]	/	/	/
CCOC(=O)c1ccc(NC(=O)CSc2nnc(CNC(=O)c3ccc(OC)cc3)n2CC)cc1	-6%	52%	/	/	/	/	15%	11%	?
CCc1ccc(CNC(=O)c2ccc3c(c2)N(CC)C2CCCCCN2C3=O)cc1 (stereo not given)	?	?	-8%	?	i	?	/	/	/
CC(=O)c1ccc(NS(=O)(=O)c2cccc(S(=O)(=O)c3ccc(Cl)cc3)c2)cc1	4%	58%	/	/	/	/	14%	9%	-10%
COc1ccc(C(=O)NC2CCN(c3cc(-c4ccc(Cl)cc4)[nH]n3)CC2)cc1	-22%	?	-1%	-27%	i	-6%	/	/	/
CN1c2cc(C(=O)Nc3ccccc3)ccc2C(=O)N2CCCCC21 (stereo not given)	9%[12.5 µM]	65%	-20%	?	7.1µM*	-19%	17%	16%	?
O=C(O)c1ccc(-c2noc(-c3ccc(F)cc3)n2)cc1	/	/	/	/	/	/	?	0.56µM*	0.44µM*
